Assay results from PubChem BioAssay AID1159580 (chemical genetic matrix, 2015).
Several values for one entry are separate records, joined by “and”; a condition that tells them apart may be missing. Identical values can stand only once. In all, about 5,500 compounds went through this assay and about 2,000 (36%) were called active. Roughly 18% stayed inconclusive and do not appear here. Cut-off read from the data, not from the text of the source: active = normalized growth mostly below about 0.91 (no sharp cut-off); inconclusive = no clear call, values can overlap the other calls; inactive = mostly above about 0.92. This is one part of the list.

Test: chemical genetic growth profiling, strain panel (AID 1159580);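 note: tested at 20 µM; growth read once vehicle control cultures reached saturation at 30 °C; 1 = growth at the plate median or of vehicle wells; lower values mean less growth of the strain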
Conditions: S. cerevisiae deletion strains, growth OD

Measured: normalized growth

Nc1ccn(C2O[C@H](CO)[C@@H](O)[C@H]2O)c(=O)n1 (some centres undefined)
inactive: locus YAL021C, strain ccr4, active compounds read low 0.985 | locus YAL026C, strain drs2, active compounds read low 0.983 | locus YAL030W, strain snc1, active compounds read low 0.982 | locus YBL061C, strain skt5, active compounds read low 0.996 | locus YBR009C, strain hhf1, active compounds read low 0.997 | locus YBR021W, strain FUR4, active compounds read low 1.02 | locus YBR023C, strain chs3, active compounds read low 1 | locus YBR171W, strain sec66, active compounds read low 0.991 | locus YBR229C, strain ROT2, active compounds read low 0.997 | locus YBR231C, strain swc5, active compounds read low 0.987 | locus YBR279W, strain paf1, active compounds read low 0.995 | locus YCL011C, strain gbp2, active compounds read low 0.991 | locus YCL016C, strain dcc1, active compounds read low 1 | locus YCL029C, strain bik1, active compounds read low 1.01 | locus YCL061C, strain MRC1, active compounds read low 0.992 | locus YCL069W, strain vba3, active compounds read low 0.992 | locus YCR088W, strain abp1, active compounds read low 0.985 | locus YDL005C, strain med2, active compounds read low 0.983 | locus YDL035C, strain GPR1, active compounds read low 1.01 | locus YDL040C, strain nat1, active compounds read low 0.987 | locus YDL074C, strain BRE1, active compounds read low 1.03 | locus YDL101C, strain DUN1, active compounds read low 1.02 | locus YDL185W, strain tfp1, active compounds read low 1.03 | locus YDL192W, strain arf1, active compounds read low 1.01 | locus YDR001C, strain nth1, active compounds read low 0.977 | locus YDR069C, strain doa4, active compounds read low 0.992 | locus YDR101C, strain arx1, active compounds read low 1.03 | locus YDR137W, strain rgp1, active compounds read low 0.982 | locus YDR150W, strain NUM1, active compounds read low 0.962 | locus YDR159W, strain sac3, active compounds read low 0.982 | locus YDR162C, strain NBP2, active compounds read low 1 | locus YDR195W, strain ref2 0.974 | locus YDR297W, strain sur2, active compounds read low 0.982 | locus YDR318W, strain mcm21, active compounds read low 0.998 | locus YDR334W, strain swr1, active compounds read low 0.981 | locus YDR335W, strain msn5, active compounds read low 0.982 | locus YDR388W, active compounds read low 1 | locus YDR392W, strain spt3, active compounds read low 0.995 | locus YDR502C, strain sam2, active compounds read low 1.01 | locus YEL003W, strain gim4, active compounds read low 0.99 | locus YEL037C, strain rad23, active compounds read low 0.991 | locus YEL061C, strain CIN8 (second series), active compounds read low 0.983 | locus YEL061C, strain CIN8, active compounds read low 1.01 | locus YER015W, strain faa2, active compounds read low 1.01 | locus YER016W, strain bim1, active compounds read low 0.987 | locus YER110C, active compounds read low 1.01 | locus YER111C, strain swi4, active compounds read low 0.982 | locus YER155C, strain BEM2 (second series), active compounds read low 0.975 | locus YER155C, strain BEM2, active compounds read low 1 | locus YER167W, strain BCK2, active compounds read low 0.987 | locus YFR010W, strain ubp6, active compounds read low 0.972 | locus YGL078C, strain dbp3, active compounds read low 1.01 | locus YGL086W, strain mad1, active compounds read low 1.03 | locus YGL167C, strain pmr1, active compounds read low 0.997 | locus YGL173C, strain kem1, active compounds read low 0.995 | locus YGL227W, strain vid30, active compounds read low 0.993 | locus YGL240W, strain doc1, active compounds read low 1.01 | locus YGL248W, strain PDE1, active compounds read low 0.991 | locus YGL253W, strain hxk2, active compounds read low 0.996 | locus YGR078C, strain PAC10, active compounds read low 1.02 | locus YGR135W, strain pre9, active compounds read low 1 | locus YGR252W, strain gcn5, active compounds read low 0.993 | locus YHR013C, strain ard1, active compounds read low 1.01 | locus YHR027C, strain rpn1, active compounds read low 0.989 | locus YHR030C, strain SLT2, active compounds read low 1.01 and 1 | locus YHR079C, strain IRE1 (second series), active compounds read low 1 | locus YHR079C, strain IRE1, active compounds read low 0.995 | locus YHR094C, strain hxt1, active compounds read low 1.01 | locus YHR129C, strain ARP1, active compounds read low 1.01 | locus YHR142W, strain chs7, active compounds read low 0.999 | locus YHR200W, strain rpn10, active compounds read low 1.02 | locus YIL066C, strain RNR3, active compounds read low 0.995 | locus YIL073C, strain SPO22, active compounds read low 1.02 | locus YIL125W, strain kgd1, active compounds read low 1.01 | locus YIR030C, strain dcg1, active compounds read low 1.01 | locus YJL092W, strain hpr5, active compounds read low 0.988 | locus YJL095W, strain BCK1 (second series), active compounds read low 0.995 | locus YJL095W, strain BCK1, active compounds read low 1.06 and 1 | locus YJL115W, strain asf1, active compounds read low 0.975 | locus YJL129C, strain trk1, active compounds read low 0.995 | locus YJL134W, strain LCB3, active compounds read low 0.999 | locus YJL154C, strain vps35, active compounds read low 0.978 | locus YJL164C, strain tpk1, active compounds read low 1 | locus YJL166W, strain qcr8, active compounds read low 0.999 | locus YJL168C, strain set2, active compounds read low 0.999 | locus YJL187C, strain SWE1 (second series), active compounds read low 1.04 | locus YJL187C, strain SWE1, active compounds read low 0.987 | locus YJR043C, strain POL32, active compounds read low 1 | locus YJR066W, strain TOR1, active compounds read low 0.909
